The structures appear in SMILES notation. Values joined by “and” are separate entries in the source; they are usually repeats but may differ in a detail not shown here. Equal entries are not always repeated. The whole screen tested about 350,000 compounds, of which about 2,100 (0.6%) were called active.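 Rule for the calls: active = inhibition of the ligand-induced calcium signal above about 50% at the single tested concentration (limit read from the data); inactive = the rest.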 Shown is part of a subset that was picked to be rich in actives. Where a structure was tested more than once in an assay, its records may differ in their call.

This assay in a line: blockers of CRF-evoked CRF-R2/CRF-BP calcium response – cell-based, HEK293, calcium dye fluorescence, uHTS, primary screen (AID 588475). The conditions noted are these: CRF-induced calcium fluorescence, at 11.8 µM, stronger effect = higher value.
`CC(C)[C@H](NC(=O)N1CCn2c1nc1ccccc12)C(=O)NCCc1ccccc1`: the inhibition was 2.7% (inactive).

On to `CCn1cc(/C=C2/SC(=S)NC2=O)c(C)n1`, for which the inhibition was 13.4% (inactive).

As for `COC(=O)[C@]1(Cc2ccccc2)N[C@H](CN(C)S(=O)(=O)c2ccc(OC(F)(F)F)cc2)[C@@H]2C(=O)N(Cc3ccccc3)C(=O)[C@@H]21`, the inhibition is -0.07% (inactive).

For `O=[N+]([O-])c1cc(Br)c(O)c(/C=N/Nc2nc3ccccc3s2)c1`, the inhibition was 67.2% (active).

On to `COc1ccc(C2(c3ccc(OC)cc3)NC(=O)N(CC(=O)Nc3cc(C)on3)C2=O)cc1`, for which the inhibition was -31.2% (inactive).

For the compound `CCOP(=O)(OCC)C(Nc1ccc([N+](=O)[O-])cc1)c1ccc(Cl)cc1` (stereo unspecified), the inhibition is 40.7% (inactive).

Consider `O=C1c2ccccc2-c2ncnc3c(N4CCOCC4)cc(N4CCOCC4)c1c23`, for which the inhibition is 54% (active).

With `O=C(O)c1cc([N+](=O)[O-])c(Nc2cccc3ccccc23)c([N+](=O)[O-])c1`, the inhibition was 42.1% (inactive).

For the compound `Cc1nonc1C1CCCN1Cc1nc(-c2ccc(F)cc2F)oc1C` (stereo unspecified), the inhibition was 17.3% (inactive).

`CN1CCN(CC(=O)C23CC4CC(CC(C4)C2)C3)CC1`: the inhibition was 7.99% (inactive).

With `CN(CCOc1ccc(CC2SC(=O)NC2=O)cc1)c1ccccn1` (stereo unspecified), the inhibition was 66.6% (active) and 12.6% (inactive).

For the compound `Cc1cccc(C(=O)C(O)(c2ccccc2)C2CCCCC2=O)c1` (stereo unspecified), the inhibition is -14% (inactive).

In the case of `CS(=O)(=O)N(Cc1nc2sc3c(c2c(=O)[nH]1)CCCC3)C1CCCCC1`, the inhibition was -0.95% (inactive).

With `O=C(O)C(NS(=O)(=O)c1cccc2nsnc12)c1ccccc1` (stereo unspecified), the inhibition is 8.07% (inactive).

Regarding `Cc1cc([N+](=O)[O-])ccc1NS(=O)(=O)c1ccccc1`, the inhibition was 17.8% (inactive).

With `Cc1cccc(CSc2nnc(C)c(=O)n2N)c1`, the inhibition is 18.4% (inactive).

On to `CN(C)S(=O)(=O)c1cccc(NC(=S)N/N=C/C(=O)c2ccccc2)c1`, for which the inhibition is 3.21% (inactive).

Regarding `Cc1ccccc1N1CCN(C2CCCN(C(=O)c3ocnc3C)C2)CC1` (stereo unspecified), the inhibition was 1% (inactive).

On to `COc1ccc(CCNC(=O)COC(=O)c2ncc(Cl)c(Cl)c2Cl)cc1OC`, for which the inhibition was -0.24% (inactive).

As for `O=C(Cc1cccs1)N(CC1CCCO1)C1(C(=O)NC2CCCCC2)CCCCC1` (stereo unspecified), the inhibition is -14.9% (inactive).

For the compound `O=C(NCCS(=O)(=O)c1ccc(Br)cc1)c1ccccc1Cl`, the inhibition is 71.2% (active).

On to `N#Cc1ccc(-c2ccc(Cl)cc2)nc1Oc1ccc(F)cc1`, for which the inhibition was -14% (inactive).

Turning to `COc1cccc(NC(=O)c2cc(S(=O)(=O)N3CCc4ccccc43)cn2C)c1`, the inhibition was 82.7% (active).

In the case of `CCCc1nc(SCC(=O)Nc2ccccc2OC)c2c(=O)n(C)c(=O)n(C)c2n1`, the inhibition was -6.56% (inactive).

As for `COCCN(C(=S)Nc1ccccc1OC)C1CCN(C(C)C)CC1`, the inhibition is -0.52% (inactive).

`COc1ccccc1NC(=O)CC(NCCN(C)C)C(=O)O` (stereo unspecified): the inhibition was 3.95% (inactive).

As to `O=C(Nc1ccccc1N1CCOCC1)c1ccncc1`, the inhibition was 4.16% (inactive).

For the compound `CCCCCCCCCCCC(=O)O`, the inhibition was 16.1% (inactive).

In the case of `C/C(CC(=O)Nc1cccc(C(F)(F)F)c1)=N\NC(=O)C(=O)NCC(C)C`, the inhibition is -3.29% (inactive).

Take `COC(=O)C(NC(=O)c1ccc(OC)cc1)(Nc1ncc(S(=O)(=O)c2ccc([N+](=O)[O-])cc2)s1)C(F)(F)F` (stereo unspecified): the inhibition is 72.6% (active).

In the case of `O=C1CCCCC1C(=O)c1ccccc1` (stereo unspecified), the inhibition is 52.8% (active).

Consider `Cn1c(-c2ccc(C(=O)c3ccccc3)s2)nc2ccccc21`, for which the inhibition is 6.07% (inactive).

As for `COc1ccc(SC[C@H](Cc2ccccc2)N2CCN(CCc3ccccc3)CCC2=O)cc1`, the inhibition is -0.63% (inactive).

Regarding `COc1cc(CNCc2cccs2)cc(Br)c1OC`, the inhibition is 4.12% (inactive).

On to `Cc1ccc(C(=O)c2coc3ccc(O)c(CN(C)C)c23)cc1`, for which the inhibition is -15.4% (inactive).

In the case of `NC(=O)CSC1=Nc2ccccc2C2=NC(CCC(=O)NCc3ccc(F)cc3)C(=O)N12` (stereo unspecified), the inhibition is 15.6% (inactive).

On to `Cc1ccc(NC(=O)c2oc3ccccc3c2C)c([N+](=O)[O-])c1`, for which the inhibition was -13.1% (inactive).

Take `CN(CCO)c1ccc(/C=N/Nc2nncc3ccccc23)cc1`: the inhibition is 13.7% (inactive).

Consider `Cc1ccc(S(=O)(=O)N(CC(O)CN2CCCCC2)c2cccc([N+](=O)[O-])c2)cc1` (stereo unspecified), for which the inhibition was -12.3% (inactive).

With `CCCCn1c(N)c(N(CCC(C)C)C(=O)COC(=O)c2ccc(CC)cc2)c(=O)[nH]c1=O`, the inhibition was -14.7% (inactive).

Consider `CC(C)c1ccc2c(c1)c(SC(C)(C)C)c(CC(C)(C)C(=O)O)n2Cc1ccc(Cl)cc1`, for which the inhibition is 54.3% (active).

Regarding `CCN(CC)CCN(C(=O)c1cc(Cl)sc1Cl)c1nc2cc3c(cc2s1)OCO3`, the inhibition is -22.2% (inactive).

Consider `CC1CC(C)CN(C(=O)C2CC(=O)N(c3ccc(F)cc3)C2)C1` (stereo unspecified), for which the inhibition was -0.72% (inactive).

For `COc1ccc(C(CC(=O)Nc2ccc(C)cc2)NC(=O)C(F)(F)F)cc1` (stereo unspecified), the inhibition is -3.52% (inactive).

As for `O=C(COC(=O)c1cncc(Br)c1)Nc1ccc(S(=O)(=O)N2CCOCC2)cc1`, the inhibition is 5.84% (inactive).

In the case of `Cc1oc2c(c1C(=O)N1CCOCC1)C(=O)c1ccccc1C2=O`, the inhibition was 3.77% (inactive).

In the case of `O=C(Nc1cccc(C(=O)O)c1)/C(=C\c1ccccc1)NC(=O)c1ccc(Br)o1`, the inhibition was 12.3% (inactive).

With `COc1ccc(NC(=O)C(=O)NCC(=O)Nc2cccc(C(F)(F)F)c2)cc1`, the inhibition was 55.4% (active).

On to `O=C(Cn1cnc([N+](=O)[O-])n1)NCCc1ccccc1`, for which the inhibition is 67.5% (active).

Regarding `COC(=O)c1ccc(OC(=O)c2nn(C)cc2Cl)c(OC)c1`, the inhibition is 90.2% (active).

Take `Cc1cc(-c2nnc(SCC(=O)Nc3ccc(S(N)(=O)=O)cc3)n2N)n[nH]1`: the inhibition was 9.63% (inactive).

For `COc1ccc(NC2CC(=O)N(C)C2=O)cc1` (stereo unspecified), the inhibition was 20.5% (inactive).

Consider `COc1ccc(S(=O)(=O)N2CCN(C(=O)c3cccs3)CC2)cc1OC`, for which the inhibition was 22.7% (inactive).

As to `O=C(NNc1c2ccccc2nc2ccccc12)c1cc2ccccc2cc1O`, the inhibition is 53.2% (active).

With `CC1CCc2[nH]c3ccc(C(=O)N(C)CC(=O)Nc4cccc(F)c4)cc3c2C1` (stereo unspecified), the inhibition was 104% (active).

Regarding `CCOc1ccc(NC(=O)COc2ccc(C(=O)N3CCC(C(N)=O)CC3)cc2OC)cc1`, the inhibition was -31.7% (inactive).
